In the library only some 2.9% were active in any assay of this set; here they are far more common.
POLI inh: qHTS for Inhibitors of Polymerase Iota. DNA polymerase iota (Homo sapiens), Q9UNA4. 1% of 390,000 active. AID 588590, 2011. Potency, µM (doses to about 115 µM), usual class: inhibitors. Pol iota fluorescent replication assay, 10 min
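Fluorescent replication assay read twice, at 0 min and 10 min after adding 50 nM (final) substrate. Enzyme (10 nM) and compounds were first incubated 15 min at room temperature; enzyme-free buffer wells were negative controls.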
PI5P4Ka inh: qHTS for Inhibitors of phosphatidylinositol 5-phosphate 4-kinase (PI5P4K); Phosphatidylinositol 5-phosphate 4-kinase type-2 alpha (Homo sapiens), P48426; PI5P4Kalpha enzyme, ADP-Glo luminescence, 60 min; hits give low values; max response, %; 1.2% of 330,000 active; AID 652105, 2013; active = max response of -50% or lower; inconclusive = between -30% and -50%; inactive = -30% or higher; note: value at the top dose of about 77 µM
Target sequence (P48426 whole entry, looked up): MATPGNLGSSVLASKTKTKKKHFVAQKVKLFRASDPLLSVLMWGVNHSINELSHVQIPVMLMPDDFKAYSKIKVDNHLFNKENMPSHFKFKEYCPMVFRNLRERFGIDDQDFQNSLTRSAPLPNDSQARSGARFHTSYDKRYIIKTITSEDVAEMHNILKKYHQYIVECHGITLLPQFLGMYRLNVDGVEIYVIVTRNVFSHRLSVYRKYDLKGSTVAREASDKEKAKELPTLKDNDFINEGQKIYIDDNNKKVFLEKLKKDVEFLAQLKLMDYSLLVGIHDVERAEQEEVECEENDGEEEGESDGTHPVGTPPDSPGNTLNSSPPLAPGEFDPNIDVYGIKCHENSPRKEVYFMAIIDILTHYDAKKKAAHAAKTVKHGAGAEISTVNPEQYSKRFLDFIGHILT
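ADP-Glo luminescence end-point read after a 60 min room-temperature kinase reaction of PI5P4Kalpha plus substrate, initiated with ATP at 5 microM final. Buffer: 0.038 M HEPES pH 7.4, EGTA, 0.1% CHAPS, 5% DMSO.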
Pol eta inh: qHTS for Inhibitors of Polymerase Eta. DNA polymerase eta (Homo sapiens), Q9Y253. recombinant Pol eta, fluorescent DNA replication assay. Potency, µM (highest dose often 114 µM), actives largely listed as inhibitors. 1.2% of 390,000 active
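Pol eta at 10 nM preincubated with compounds 15 min at room temperature; reaction started with fluorescent substrate (50 nM final) and read kinetically at 0 and 10 min.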
Pol beta inh: qHTS Assay for Inhibitors of DNA Polymerase Beta | P06746 | Potency, µM (doses to about 114 µM), usual class: inhibitors | 1.3% of 340,000 active | AID 485314, 2010 | Pol beta primer extension/strand displacement, fluorescence kinetic
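Pol beta (10 nM) and compounds were preincubated 15 min at room temperature, then 50 nM substrate (final) started primer extension/strand displacement. Reads were taken at 0 and 10 min; concentration-response data were fitted to a four-parameter Hill equation.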
ALOX12 inh: Primary qHTS assay for inhibitors of human arachidonate 12S-lipoxygenase (ALOX12): Round 2. Polyunsaturated fatty acid lipoxygenase ALOX12 (Homo sapiens), P18054. 1.1% of 580,000 active. Potency, µM (doses to about 108 µM), usual class: inhibitors. AID 1671190, 2021. purified 12hLO, xylenol orange hydroperoxide absorbance
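Purified human 12hLO (150 nM final) in 25 mM Hepes, 0.01% Triton X-100, pH 7.0 was preincubated 15 min at room temperature with compound. Then 40 uM arachidonic acid was added, 30 min. Hydroperoxide was read by Fe-XO absorbance ratio 573/405 nm.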
POLK inh: qHTS for Inhibitors of Polymerase Kappa; purified Pol kappa, fluorescent DNA synthesis assay, 10 min; Potency, µM (top dose mostly 107 µM), hits mostly inhibitors; 0.53% of 400,000 active; AID 588579, 2011
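50 nM final substrate added after 15 min RT preincubation of 10 nM Pol kappa with compound; fluorescence read at 0 and 10 min.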
Hits are given with their value; . = inactive; ? = inconclusive; / = not tested or not shown; [ ] = another dose, or the depositor's remark. Unless noted, calls come from the whole dose curve; as a rule, active = well fitted inhibition curve with a large enough effect; inconclusive = small, poorly fitted or top-dose-only effect, or another doubt; inactive = no such curve, though single readings can be large or run the other way.

SMILES	POLI inh	PI5P4Ka inh	Pol eta inh	Pol beta inh	ALOX12 inh	POLK inh
O=C(Nc1cc(F)ccc1F)c1ccc2c(Cl)c3c(nc2c1)CCCC3	/	/	/	/	.	/
O=C(c1nn(-c2ccccc2)c(=O)c2ccccc12)N(Cc1ccccc1)C1CC1	/	/	/	/	.	/
CC1=[N+](C)c2c(ccc3cccnc23)C1(C)C	.	.	.	25µM	.	.
CNc1c(NC(=O)NCc2ccc(F)cc2)c(=O)oc2ccccc12	/	/	/	/	.	/
CCCCN(CCCC)Cc1cc(=O)oc2cc(C)c(O)cc12	/	/	/	/	40µM	/
Cc1ccccc1OCCC(=O)OC(C)C(=O)Nc1ccc(S(N)(=O)=O)cc1 (centres undefined)	/	/	/	/	.	/
CN(C)c1ccc(C(=C2C=CC(=[N+](C)C)C=C2)c2ccccc2)cc1	/	/	/	/	0.32µM	.[12 µM]
O=C(Nc1ccc(Cl)c2ncccc12)c1cnc2c(c1)c(=O)[nH]c(=O)n2C1CC1	/	/	/	/	.	/
COc1cc(C(=O)/C=C/c2cc(Br)c(O)c(OC)c2)ccc1OCC(=O)O	/	/	/	/	10µM	/
COc1cccc(C(=O)N2CCC(N(C(=O)C3CC3)C3CCOCC3)CC2)c1	/	/	/	/	.	/
CCN(Cc1nc2cc(Cl)ccc2c(=O)[nH]1)C(=O)c1cc(Cl)c2c(c1)OCO2	/	/	/	/	.	/
COc1ccc(C2CC(c3ccccc3)Oc3cc(C)cc(C)c32)cc1 (centres undefined)	.	/	/	/	/	.
CCOC(=O)c1cnc2c(Cl)c(Cl)ccc2c1NCCN1CCOCC1	.	.	.	.	.	.
O=C(NCCc1ccc(Cl)cc1)c1ccccn1	/	/	/	/	31.6µM	/
CCc1cccc2c1NC(=O)[C@]21[C@@H]2C(=O)N(Cc3ccccc3)C(=O)[C@@H]2[C@@H]2CCCN21	?	-52	22µM	?	.	.
Oc1ccc(C2(c3ccc(O)cc3)CCCC2)cc1	/	/	/	/	35.5µM	/
COc1ccccc1-c1nc(NCc2cccnc2)c2ccccc2n1	/	/	/	/	?	.
Cc1ccc(-c2cc3nccc(-c4cc([N+](=O)[O-])ccc4O)n3n2)cc1	.	/	.	.	.	.
CC1CCN(C(=O)c2cc3c(ccc4ccccc43)o2)CC1	.	.	.	.	45µM	.
CS(=O)(=O)Oc1cc2oc(=O)c3c(c2cc1Cl)CCCC3	/	/	/	/	.	/
CCOC(=O)C1C(=O)C=C(c2ccccc2)CC1c1ccccc1 (centres undefined)	.	.	.	/	.	.
COc1ccc(S(=O)(=O)N2CN(Cc3ccco3)c3nc4ccccc4nc32)cc1	?	/	79µM	.	.	.
O=C(Nc1nc(-c2ccccc2Cl)cs1)c1cccc(N2CCCC2=O)c1	/	/	/	/	.	/
CCN(CC)C(=O)C1CCCN(C(=O)Nc2ccc3nsnc3c2)C1 (centres undefined)	0.89µM	.	?	.	.	.
COc1ccc2oc3c(ccc[n+]3C)c(=O)c2c1	/	?	/	/	13µM	/
SMILES	POLI inh	PI5P4Ka inh	Pol eta inh	Pol beta inh	ALOX12 inh	POLK inh
Cc1nn(-c2ccccc2)cc1C(c1c(N)[nH]c(=S)[nH]c1=O)c1c(N)[nH]c(=S)[nH]c1=O	.	.	.	.	6.3µM	.
COc1cc(OC)cc(C(=O)N(C)Cc2cc(Br)ccc2OC)c1	/	/	/	/	.	/
Cn1c(N)c(C(=O)CSc2nnc(-c3c[nH]c4ccccc34)n2C2CC2)c(=O)[nH]c1=O	40µM	.	?	/	.	.
COc1cccc2c1C(=O)c1c(O)c3c(c(O)c1C2=O)C[C@@](O)(C(=O)CO)C[C@@H]3OC1C[C@@H](N)[C@H](O)[C@H](C)O1 (some centres undefined)	/	/	/	/	/	17.8µM
COC(=O)c1cc(C(=O)OC)n(Cc2ccc(C)cc2)c1C	?	.	35µM	.	?	?
O=C(Nc1cnc(-c2cccc(Cl)c2)nc1)C1CCCO1 (centres undefined)	/	/	/	/	.	/
CC(=O)c1c(C)[nH]c(C(=O)/C(C#N)=C\c2ccc(F)cc2)c1C	/	/	/	/	35µM	/
COc1ccc(Oc2coc3cc(OCc4ccc([N+](=O)[O-])cc4)ccc3c2=O)cc1	/	/	/	/	.	/
COc1ccc(CNC(=O)C(C)OC(=O)C23CC4CC(CC(C4)C2)C3)cc1 (centres undefined)	/	/	/	/	.	/
COc1ccc(S(=O)(=O)N2CCN(C)CC2)cc1NC(=O)c1ccc(CN2CCCC2=O)cc1	/	/	/	/	.	/
CC(C)(C)C(=O)OCOP(=O)(OCOC(=O)C(C)(C)C)C(C)(Oc1ccc(O)cc1)P(=O)(OCOC(=O)C(C)(C)C)OCOC(=O)C(C)(C)C	/	/	/	/	/	35.5µM
COc1cc(/C=C2\SC(=S)N(NC(=O)c3cccc(O)c3)C2=O)ccc1O	40µM	.	?	16µM	.	.
Nc1cc([N+](=O)[O-])ccc1Nc1ccc(O)cc1	.	-57	.	.	?	.
CCOC(=O)c1ccc(NC(=O)CSc2ncc(S(=O)(=O)c3ccc(C)c(Cl)c3)c(=O)[nH]2)cc1	?	/	?	89µM	?	.
CCOC(=O)C1Nc2ccc(C(F)(F)F)cc2C2c3ccccc3CC12 (centres undefined)	.	.	.	/	.	.
O=C(c1ccc(N2CCN(C3CC(=O)N(Cc4cccs4)C3=O)CC2)cc1)c1cccnc1 (centres undefined)	.	.	.	.	.	.
CCCc1nc2ccccc2c(C(=O)OCC(=O)NC)c1CC	/	/	/	/	.	/
COc1cc(N2C(=O)C=CC2=O)c(OC)cc1Cl	.	.	.	.	16µM	.
CN1CCN(C(=O)C2CCN(c3nn4cc(-c5ccc(F)cc5)nc4s3)CC2)CC1	/	/	/	/	.	/
Cc1ccc(C(=O)Oc2cc(-c3ccccc3)no2)cc1	.	.	.	.	.	.
CN(Cc1nc2ccsc2c(=O)[nH]1)C(=O)COc1cccc(F)c1	/	/	/	/	5µM	/
Oc1ccc(Oc2ccc(Oc3ccc(O)cc3)cc2)cc1	.	.	.	.	?	.
Cc1nn(C(=O)C2CCCN2S(=O)(=O)c2ccccc2)c(C)c1Sc1ccccc1 (centres undefined)	/	/	/	/	.	/
CC(=C/c1ccccc1)/C=N/n1c(-c2ccncc2)n[nH]c1=S	.	.	.	.	13µM	.
CCCOc1ccc(NC(=O)c2n[nH]c(=O)c3ccccc23)cc1OCCC	/	/	/	/	.	/
SMILES	POLI inh	PI5P4Ka inh	Pol eta inh	Pol beta inh	ALOX12 inh	POLK inh
Cc1ccccc1OCC(=O)OCC(=O)Nc1ccc2c(c1)OCCO2	13µM	.	.	/	.	.
CCC(=O)c1ccc(OCC(=O)N2CCCC2)c(OC)c1	.	.	.	22.4µM	.	.
CN(CC(=O)Nc1ccc(Cl)c(C(F)(F)F)c1)C(=O)Cn1cc([N+](=O)[O-])ccc1=O	.	?	79.4µM	/	?	.
CCOc1ccc(CCNC(=O)c2cnc3sc(N4CCCCCC4)nn3c2=O)cc1	89µM	/	.	.	.	.
Cc1cc(C)nc(SCc2nc3cc(NC(=O)c4ccc(F)c(Cl)c4)ccc3n2C)n1	/	/	/	/	.	/
O=C(O)c1cccc(Cn2c(Cl)c(/C=N/NC(=O)c3ccccc3Cl)sc2=O)c1	.	.	.	.	.	.
O=C(COc1ccccc1)N1CCOc2ccc(CN3CCc4ccccc4C3)cc2C1	/	/	/	/	.	/
COc1ccc(NC2CCCN(C(=O)c3cccc(C)n3)C2)cc1OC (centres undefined)	50µM	.	.	.	.	?
